# Several values for one entry are separate records, joined by “and”; a condition that tells them apart may be missing. Equal entries are not always repeated. The panel holds about 79,000 compounds, 15% with a hit somewhere; the sample as a whole holds those more often. Values without a mark were called inactive. Activity calls are given as the source filed them. Cut-off read from the data, not from the text of the source: active = growth inhibition above about 70%; inactive = the rest.
# Test: NCI Yeast Anticancer Drug Screen. Data for the mlh1 rad18 strain (AID 175)
# Settings: S. cerevisiae mlh1 rad18 strain growth inhibition; at 50.0 µM; hits give high values
# In short: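 Test agents were incubated with a yeast strain of defined genotype (DNA damage repair defect). Inhibition of growth was derived by comparison with vehicle-exposed cultures.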
row,Structure (SMILES),growth inhibition
1,O=C(c1ccccc1)C1C(C(=O)c2ccccc2)N1Cc1ccccc1 (stereo not given),-7.8% and 6.65%
2,c1ccc2c(c1)ccc1[s+]cccc12,76% (active)
3,CC(C)N(C(=O)SCC(Cl)=C(Cl)Cl)C(C)C,30%
4,CC(C)(Cl)[N+](=O)[O-],16.6%
5,CC(C)NC(C)C(C)c1ccccc1 (stereo not given),11%
6,[Pd].[Pd].[S-]CC[S-].[S-]CC[S-].c1ccc([PH+](c2ccccc2)c2ccccc2)cc1.c1ccc([PH+](c2ccccc2)c2ccccc2)cc1,13.1%
7,N.N.O=P([O-])([O-])CN(CP(=O)([O-])[O-])CP(=O)([O-])[O-].[Pt+2],-23.1%
8,CC1(CCl)COP(=O)(NN)OC1 (stereo not given),5.35%
9,O=[P+](O)c1ccccc1,-5.5% and 1.3%
10,O=P1(N(CCCl)CCCl)Oc2c(Cl)cc(Cl)c(Cl)c2Cc2c(Cl)c(Cl)cc(Cl)c2O1,-10.7%
11,CN(C)P(=O)(N(C)C)N(C)CO,4.6%
12,O=C(O)c1cc(Cc2ccc(O)c(C(=O)O)c2)ccc1O,-23.9% and -10.8%
13,Cc1cccc(NC(=O)C(=O)C2C(=O)NC(=O)NC2=O)c1C,12.2%
14,C=C1C(=O)OC2CC3(C)OC3CC/C(C)=C/C(OC(C)=O)C12 (stereo not given),38%
15,CCn1/c(=N\N=O)sc2ccccc21,3.6%
16,COC(=O)c1cccc(S(=O)(=O)F)c1,-28.4%
17,CO[C@H]1Nc2c(ccc(C)c2O)C(=O)N2C=C(/C=C/C(N)=O)C[C@@H]12,87.3% (active)
18,COC(=O)c1ccccc1NP(=O)(O)Oc1ccccc1 (tested in a mixture with another compound),-11.9%
19,CC1([N+](=O)[O-])COP(=O)(NCC2CCCO2)OC1 (stereo not given),3.95%
20,CCCCCCC(=O)O[C@H]1CC[C@H]2[C@@H]3CCC4C/C(=N/NC(=O)c5cccc6c(=O)c7ccccc7[nH]c56)C=C(C)[C@]4(C)[C@H]3CC[C@]12C (stereo not given in full),-55.3%

row,Structure (SMILES),growth inhibition
1,CC(C)C(NC(=O)CCl)C(=O)O (stereo not given),0.3%
2,Clc1ccc([As](c2ccc(Cl)cc2)c2ccc(Cl)cc2)cc1,48.4%
3,CC(C)(C)C(=O)CC(=O)C(C)(C)C.[Cl][Sb]1([Cl])[c]2ccccc2Cc2cccc[c]21,8.95%
4,NCC1OC(OC2C(CO)OC(OC3C(O)C(N)CC(N)C3OC3OC(CN)C(O)C(O)C3N)C2O)C(N)C(O)C1O (stereo not given),6.8%
5,O=NN(CCF)C(=O)NCCO,-32.2%
6,O=C(Oc1ccc(S(=O)(=O)F)cc1Cl)c1ccc([N+](=O)[O-])cc1,93.7% (active)
7,CC(=O)c1ccccc1O,-29.4% and -4.5%
8,O=c1oc2cc(O)ccc2c(O)c1C(c1ccccn1)c1c(O)c2ccc(O)cc2oc1=O,-52%
9,CN1C2CCCC1CC(=O)C2,-10.8%
10,O=C(O)C(F)(F)C(F)(Cl)C(F)(F)C(F)(Cl)C(F)(F)C(F)(Cl)C(F)(F)Cl (stereo not given) (tested in a mixture with another compound),35.5% and 30.5%
11,CC(=O)CC1(OC(=O)C2C(C=C(C)C)C2(C)C)C(=O)Nc2ccccc21 (stereo not given),39.5%
12,Cc1ccc(O)c(CN2CCN(Cc3cc(C)ccc3O)CC2)c1,7.8%
13,CC(=O)C(C(C)=O)C(C)=O.CC(=O)C(C(C)=O)C(C)=O.CC(=O)C(C(C)=O)C(C)=O.[Cr],5.25%
14,COc1ccc(/C=C\[N+](=O)[O-])cc1OCc1ccccc1,8.05%
15,[Cl][Pd]([Cl])([Cl])[Cl].[NH-]CC[NH-].[NH-]CC[NH-].[Pd+2],54.7%
16,Oc1cc(Br)c(O)c(Br)c1,41.8%
17,N.N.N.N.[Co+3].[O-][Cl+3]([O-])([O-])[O-].[OH3+].[OH3+],-13.6%
18,CC(=O)C1(c2ccccc2)CCNCC1,-3.35%
19,COc1ccc(CC2C3=C(CCCC3)CCN2C)cc1 (stereo not given),-25.8%
20,O=C(NCCNC(=O)Nc1ccccc1S(=O)(=O)F)Nc1ccccc1S(=O)(=O)F,-13%

# — PubChem BioAssay (NCI)
